The supplement of paper PMC6555819

Legend:
Experiment in all cases: PBM binding z-score (relative to random genomic background probes); higher = stronger binding; sequences stand for … in GC…GCGATTGACAGCGTAGAATGAAGG
[1] = tested on: FXR:RXRa (NR concentration 270 nM, RXRa partner concentration 90 nM)
Summary of the method: (§1)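 Custom Agilent 4×180K protein-binding microarrays carried double-stranded probes, each with a 34-nt variable region. These regions held direct-repeat seeds, single-nucleotide variants, half-site ablations and random human genomic background sequences. Ligand-free nuclear receptor dimers were incubated on the arrays for 1 h, antibodies against each partner (one per run) detected binding, and scanned fluorescence was regression-normalized. Binding z-scores take the random background probes as reference.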

[2] = tested on: LXRa:RXRa (NR concentration 270 nM, RXRa partner concentration 90 nM)
Summary of the method: as §1

[3] = tested on: LXRa homodimer (NR concentration 270 nM)
Summary of the method: as §1

[4] = tested on: LXRb:RXRa (NR concentration 270 nM, RXRa partner concentration 90 nM)
Summary of the method: as §1

[5] = tested on: LXRb homodimer (NR concentration 270 nM)
Summary of the method: as §1

[6] = tested on: PPARa:RXRa (NR concentration 270 nM, RXRa partner concentration 90 nM)
Summary of the method: as §1

[7] = tested on: PPARg:RXRa (NR concentration 180 nM, RXRa partner concentration 90 nM)
Summary of the method: as §1

[8] = tested on: PPARg:RXRa 270nM:90nM, anti-RXR (NR concentration 270 nM, RXRa partner concentration 90 nM)
Summary of the method: as §1

[9] = tested on: PPARg:RXRa 30nM:10nM, anti-RXR (NR concentration 30 nM, RXRa partner concentration 10 nM)
Summary of the method: as §1

[10] = tested on: PPARg:RXRa 90nM:30nM, anti-RXR (NR concentration 90 nM, RXRa partner concentration 30 nM)
Summary of the method: as §1

[11] = tested on: PPARg:RXRa DBDmut IVT, anti-RXR (DBD mutation: RXRa K156A/R161A, NR concentration 270 nM, RXRa partner concentration 90 nM)
Summary of the method: as §1

[12] = tested on: PPARg:RXRa IVT, anti-PPARg (NR concentration 270 nM, RXRa partner concentration 90 nM)
Summary of the method: as §1

[13] = tested on: PPARg DBDmut:RXRa IVT, anti-PPARg (DBD mutation: PPARg1 K132A/R137A, NR concentration 270 nM, RXRa partner concentration 90 nM)
Summary of the method: as §1

[14] = tested on: PPARg DBDmut IVT, anti-PPARg (DBD mutation: PPARg1 K132A/R137A, NR concentration 270 nM)
Summary of the method: as §1

[15] = tested on: PPARg homodimer (NR concentration 180 nM)
Summary of the method: as §1

[16] = tested on: PXR:RXRa (NR concentration 270 nM, RXRa partner concentration 90 nM)
Summary of the method: as §1

[17] = tested on: PXR homodimer (NR concentration 270 nM)
Summary of the method: as §1

[18] = tested on: RARa:RXR (NR concentration 270 nM, RXRa partner concentration 90 nM)
Summary of the method: as §1

[19] = tested on: RARa homodimer (NR concentration 270 nM)
Summary of the method: as §1

[20] = tested on: RARb:RXRa (NR concentration 270 nM, RXRa partner concentration 90 nM)
Summary of the method: as §1

Row | Sequence | PBM binding z-score [1] | PBM binding z-score [2] | PBM binding z-score [3] | PBM binding z-score [4] | PBM binding z-score [5] | PBM binding z-score [6] | PBM binding z-score [7] | PBM binding z-score [8] | PBM binding z-score [9] | PBM binding z-score [10] | PBM binding z-score [11] | PBM binding z-score [12] | PBM binding z-score [13] | PBM binding z-score [14] | PBM binding z-score [15] | PBM binding z-score [16] | PBM binding z-score [17] | PBM binding z-score [18] | PBM binding z-score [19] | PBM binding z-score [20]
1 | TAGTCTAGGTCATTGGGCCAGTATAGTACGCATC | 4.44 | 4.2 | 2.26 | 2.54 | 2.53 | 4.28 | 5.91 | 4.82 | 3 | 4.56 | 5.99 | 6.49 | 2.81 | 2.94 | 3.92 | 1.95 | 0.361 | 2.72 | 1.24 | 3.81
2 | CGTCCAAGGTCAGAGAGGTCAGTGATTGCCGAGT | 5.58 | 5.02 | 2.88 | 4.28 | 0.656 | 4.54 | 3 | 3.95 | 0.692 | 2.55 | 3.12 | 3.08 | -0.867 | -0.653 | 4.12 | 5.79 | 10.6 | 4.66 | 1.54 | 5.09
3 | TAGACTAGGTCATTCAGGGGCCAGTATAGAAAGC | 4.16 | 3.02 | 0.5 | 2.45 | 1.5 | 3.77 | 5.02 | 4.54 | 2.12 | 3.67 | 6.24 | 6.36 | 3.24 | 2 | 2.65 | 2.21 | 0.176 | 3.32 | 0.508 | 3.64
4 | CCTACTGGTCCATTCAGAGGTCATTGATCATATG | 2.73 | 4.6 | 7.06 | 3.9 | 1.12 | 3.32 | 0.652 | 1.92 | 0.224 | 1.05 | 0.337 | 1.32 | -0.102 | 0.307 | 3.17 | 4.52 | 4.29 | 4.42 | 1.99 | 2.89
5 | GCGACTGGGGCATCAGCTGGTTACCATAACTTAA | -0.422 | -0.589 | -0.452 | 0.296 | -0.935 | 0.397 | 0.563 | 0.562 | -0.565 | 0.127 | 3.64 | 3.01 | -1.02 | -0.691 | -0.402 | -0.444 | -1.17 | -0.536 | -1.25 | 0.475
6 | AATACAGGGTCATCGTAGGCCAAAGTACGCACAG | 7.45 | 6.92 | 3.34 | 5.36 | 1.6 | 6.04 | 6.83 | 5.96 | 2.67 | 4.78 | 2.81 | 4.06 | 3.81 | 2.62 | 3.47 | 5.59 | 1.03 | 5.27 | 1.3 | 4.29
7 | TTTTGTAGATCAGCAGGTTAAGAAAGCTGGCCAA | -0.421 | -0.315 | -0.236 | 0.141 | -0.319 | 0.634 | -0.106 | 0.922 | 0.508 | 0.797 | 0.508 | 1.04 | -0.105 | 0.632 | 0.357 | 0.0195 | -0.117 | 0.084 | 0.0423 | 0.0903
8 | CCTGCTAGGTCATGGTCAGCTAATCTACAGTATG | 3.81 | 2.6 | 0.19 | 1.83 | -0.244 | 3.52 | 2.37 | 2.98 | 0.934 | 1.97 | 4.5 | 4.22 | 0.0201 | 0.284 | 0.79 | 1.41 | 0.115 | 2.34 | 0.369 | 3.95
9 | GCTTACCGGTCAAAGGTTATAGCATGAATAGAAT | 4.43 | 4.56 | 1.49 | 3.6 | 0.218 | 5.47 | 8.77 | 7.56 | 6.87 | 8.38 | 1.07 | 3.62 | 1.01 | 0.383 | 1.71 | 3.63 | 0.0899 | 5.64 | 0.15 | 3.59
10 | ATATGTAGGTTACATCCGGGTCATTTAGGCTATG | 2 | 4.62 | 1.8 | 3.3 | 0.865 | 4.68 | 6.01 | 5.23 | 2.64 | 4.38 | 7.42 | 7.5 | 4.18 | 3.77 | 3.45 | 3.45 | 1.06 | 3.55 | 0.824 | 2.16
11 | TCTTGTAGATCAGCAGGTGAAGAAAGCTGGCCAA | 0.169 | -0.0408 | -0.605 | -0.0895 | -0.698 | 0.51 | -0.409 | 1.19 | 2.2 | 1.8 | 1.32 | 0.857 | 0.193 | -0.252 | -1.42 | -0.182 | -0.577 | 0.0618 | -0.865 | -0.138
12 | ATCTCTAGGTAACCAATTTCAGTGAATGCCGAAC | 0.444 | 0.64 | 0.561 | 0.348 | 1.28 | 0.596 | 0.441 | 0.547 | 0.162 | 0.306 | 3.89 | 2.94 | 1.28 | 1.42 | 0.77 | 0.453 | 0.601 | 0.264 | 0.959 | 0.458
13 | TAGCCCAGGTCATTGGGCCAGTATAGTACGCATC | 4.84 | 3.77 | 0.677 | 2.25 | -0.127 | 4.22 | 3.72 | 3.93 | 0.844 | 2.6 | 1.36 | 3.68 | -0.318 | -0.214 | 1.51 | 2.71 | 0.0159 | 3.06 | -0.165 | 3.71
14 | CCGACAGGGGCAGAAAGGTTACCATACCATCCGG | 0.56 | 0.716 | -0.132 | 1.04 | -0.954 | 1.95 | 1.47 | 1.96 | 0.381 | 1.32 | -0.112 | 0.0354 | -1.22 | -0.752 | 1.16 | 1.25 | 0.36 | 1.92 | 0.385 | 1.95
15 | TCGAGTAGGTTACTAATGGGGCATTCAGCTTTCT | -0.458 | 2.4 | -0.454 | 1.24 | -0.917 | 0.717 | -0.149 | 0.701 | 0.939 | 0.928 | 3.02 | 2.39 | 0.0923 | -0.475 | -0.0554 | 0.00033 | -0.441 | 0.224 | -0.684 | 0.494
16 | AGTCAAAGTTCACTAGGTAACGAAAGATTCAGCT | 5.29 | 5.15 | 2.87 | 3.05 | 0.803 | 4.94 | 7.8 | 6.56 | 3.66 | 5.74 | 2.71 | 5.36 | 0.953 | 1.35 | 2.81 | 3.8 | 2.41 | 2.8 | 1.47 | 4.54
17 | ATCTCTAGGTACAAGTTCAGTGAATCCCGAGGAT | 0.207 | 0.339 | 0.332 | 0.411 | 0.905 | 2.42 | 3.28 | 4.58 | 3.23 | 4.51 | 0.163 | 1.47 | 0.611 | 0.766 | 0.56 | 1.92 | 1.54 | 0.393 | 0.103 | 1.66
18 | GCATATAGGTAATACAAGGTGCAAGTCCGATTGT | -0.133 | -0.156 | -0.264 | -0.333 | -0.455 | 0.617 | 0.975 | 0.986 | 0.152 | 0.648 | 3.88 | 2.81 | 0.731 | 0.109 | 0.579 | -0.0713 | 0.191 | 0.538 | 0.49 | -0.282
19 | ACTTACGGGTCGACGAGGTTATAGCACGCGTATA | 1.82 | 1.97 | 0.124 | 1.94 | 0.314 | 2.97 | 1.52 | 1.22 | 0.608 | 0.729 | 0.585 | 1.14 | 0.084 | 0.394 | 0.944 | 2.68 | 0.798 | 2.75 | -0.198 | 1.82
